RECQ1 inh – blocks DNA unwinding by human RECQ1; P46063; RECQ1 DNA unwinding, red fluorescence kinetic read; Potency, µM (series often up to 57.3 µM), without a hit: at the top dose activity, negative = inhibition, most hits filed as inhibitors; 240,000 compounds, 0.54% hits; AID 2549;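 also: plate controls were vehicle for no effect and no enzyme for full effect; nearly all actives have a fitted effect of over 30% in size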
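RECQ1T1 50 nM; forked duplex (20 bp + 30-nt ss tails) 200 nM, ATP 2 mM final; pH 8.0, 2 mM MgCl2, 2.5 ug/ml poly(dI-dC); 15 min compound preincubation; discontinuous kinetic read over 2 h at RT.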
GLS inh – blocks human kidney-isoform glutaminase activity. AID 624170. GLS enzymatic activity, qHTS titration. Potency, µM (titrated, usually from 45.5 µM), without a hit: at the highest dose activity change, negative = inhibition, usual class: inhibitors. 410,000 compounds, 0.21% hits. O94925
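Assay buffer: 45 mM KH2PO4 pH 8.2, 0.02% Tween-20. hKGA acts on L-glutamine (1 mM solution added); product glutamate is reported by an oxidase/peroxidase Amplex Red coupling, with fluorescence taken at baseline and 30 min.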
FEN1 inh – inhibitors of human flap endonuclease 1 | Recombinant FEN1 flap cleavage, fluorescence, 15 min | Potency, µM (highest dose often 114 µM), for inactives: top-dose activity change, negative = inhibition, most hits filed as inhibitors | 390,000 compounds, 0.35% hits | AID 588795; also: nearly all actives have a fitted effect of over 65% in size
Target sequence (P39748 whole entry, looked up): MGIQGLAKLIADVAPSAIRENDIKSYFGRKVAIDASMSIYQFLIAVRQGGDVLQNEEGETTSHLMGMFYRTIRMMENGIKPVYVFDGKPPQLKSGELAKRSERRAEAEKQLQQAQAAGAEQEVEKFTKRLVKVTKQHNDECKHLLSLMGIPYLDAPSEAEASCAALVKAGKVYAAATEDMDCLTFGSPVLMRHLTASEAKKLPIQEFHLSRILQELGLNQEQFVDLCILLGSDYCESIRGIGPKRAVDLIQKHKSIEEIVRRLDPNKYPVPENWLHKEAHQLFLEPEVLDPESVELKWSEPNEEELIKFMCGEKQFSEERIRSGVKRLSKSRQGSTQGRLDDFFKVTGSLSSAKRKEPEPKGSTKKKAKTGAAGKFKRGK
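Concentration–response screening of FEN1 (10 nM): 15 min compound preincubation at room temperature, reaction started with 50 nM substrate and read at 0 and 15 min. Corrected, normalized data were fitted by a four-parameter Hill equation.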
APEX1 inh – inhibitors of human APE1 endonuclease; recombinant APE1, TAMRA/BHQ-2 abasic DNA cleavage fluorescence; P27695; Potency, µM (highest dose often 65.8 µM), for the others: at the highest dose activity change, negative = inhibition, most hits filed as inhibitors; 350,000 compounds, 0.35% hits;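 also: plate controls were vehicle for no effect and reference inhibitor for full effect; nearly all actives have a fitted effect of over 55% in size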
Target sequence (P27695 whole entry, looked up): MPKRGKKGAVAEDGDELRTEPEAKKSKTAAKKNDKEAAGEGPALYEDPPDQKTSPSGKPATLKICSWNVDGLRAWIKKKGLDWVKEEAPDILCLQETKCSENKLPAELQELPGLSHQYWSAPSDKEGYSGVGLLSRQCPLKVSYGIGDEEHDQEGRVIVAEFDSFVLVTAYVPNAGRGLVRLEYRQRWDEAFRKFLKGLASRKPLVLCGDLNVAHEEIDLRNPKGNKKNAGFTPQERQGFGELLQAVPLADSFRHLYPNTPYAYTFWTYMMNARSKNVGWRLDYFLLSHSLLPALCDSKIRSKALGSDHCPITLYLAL
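Step 1: APE1 (0.75 nM) with compound, 15 min RT. Step 2: add 50 nM fluorophore/quencher THF duplex. Step 3: three fluorescence reads 60 s apart (525/598 nm); read 3 minus read 1 = reaction progress.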
Tb PGK inh – inhibitors of T. brucei phosphoglycerate kinase; AID 602233; Potency, µM (titrated, usually from 57.5 µM), for inactives: top-dose activity change, negative = inhibition, hits mostly inhibitors; 380,000 compounds, 0.043% hits; P07378; PGK/GAPDH coupled, Kinase-Glo luminescence, 60 min; also: nearly all actives have a fitted effect of over 60% in size
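Luminescent ATP detection (Kinase-Glo Plus) follows a 60-minute room-temperature incubation, with wells lacking PGK as controls. Buffer: 100 mM TEA (pH 7.6), 5 mM MgCl2, 0.01% Tween-20. Coupling enzyme GAPDH (100 nM final) supplies unstable 1,3-BPG in-well.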
BLM inh – inhibitors of human Bloom syndrome helicase BLM; recombinant BLM DNA unwinding, fluorescence dequenching; Potency, µM (doses to about 56.1 µM), without a hit: at the top dose activity change, negative = inhibition, most hits filed as inhibitors; 350,000 compounds, 0.2% hits; AID 2528;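 also: plate controls were vehicle for no effect and no enzyme for full effect; nearly all actives have a fitted effect of over 35% in size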
The depositor's hits bear a star; i = inactive; ? = inconclusive; nt = no result given; [ ] = another dose, or the depositor's remark. Hits are enriched below; roughly 0.86% of the tested compounds scored in any of these assays. Calls follow the shape of the dose curve; as a rule, active = well fitted curve in the direction sought with a large enough effect; inconclusive = small, poorly fitted or top-dose-only effect, or another doubt; inactive = no such curve, though single readings can be large; an effect the other way counts as inactive or inconclusive. Unless noted, % is scaled to controls: 0 for no effect and ±100 for the full control effect; potency is read from the fitted curve at half-maximal effect.

SMILES | RECQ1 inh | GLS inh | FEN1 inh | APEX1 inh | Tb PGK inh | BLM inh
Cc1ccc(C(=O)O/N=C(\N)c2ccccn2)cc1 | nt | 5% | -14% | 76% | 25µM* | 2%
Oc1ccc2c(c1)OC(c1ccc(O)c(O)c1)C(O)C2 (stereo unspecified) | -11% | nt | nt | ? | nt | -3%
Cc1cccc(-n2c(O)c(C=Nc3ccccc3O)c3ccccc3c2=O)n1 | -28% | -18% | ? | ? | i | 16µM*
COc1ccc(-n2cc3c(-c4cccc(Br)c4)nnc(C)c3n2)cc1 | ? | 6% | 79µM* | 3% | 0% | 3%
CN(C)c1ccc(/C=C2\C=Cc3ccccc32)cc1F | nt | nt | 6% | nt | nt | nt
COc1c(-c2coc3cc4c(cc3c2=O)CC(OC(C)=O)C(C)(C)O4)ccc2c1C=CC(C)(C)O2 (stereo unspecified) | -5% | nt | nt | 22µM* | nt | -3%
O=Cc1ccnc2ccccc12 | nt | nt | 15% | nt | nt | nt
COc1ccc(CNC(=O)COC(=O)c2ccccc2C(=O)c2ccccc2)cc1 | -2% | 0% | 3% | -3% | 0% | 1%
Cn1c(=O)c2[nH]c(-c3ccccc3)c(O)c2n(C)c1=O | -4% | 33% | -8% | 2% | 3% | 1%
COc1ccc(CCC(=O)O)c(O)c1 | i | -22% | -27% | 16µM* | ? | -7%
O=S(=O)(O)c1cc(O)c2c(O)c(N=Nc3cc(Cl)ccc3O)c(S(=O)(=O)O)cc2c1 | nt | 25% | ? | 12µM* | ? | 70%
C1=Cc2ccccc2/C1=C\c1ccc2c(c1)OCO2 | nt | nt | -24% | nt | nt | nt
C[C@H](Cc1ccc(O)c(O)c1)[C@@H](C)Cc1ccc(O)c(O)c1 | 2.5µM* | nt | nt | ? | nt | nt
COc1cccc(CN2CCc3nc(Nc4ccc5c(c4)OCCO5)ncc3C2)c1OC | nt | 12% | -17% | nt | nt | -2%
CC[C@H](C)[C@H](N)C(=O)N[C@H](C(=O)N[C@@H](CO)C(=O)N[C@@H](C)C(=O)N[C@H](C(=O)N[C@H](C(=O)NCC(=O)N[C@H](C(=O)N[C@@H](CC(C)C)C(=O)O)[C@@H](C)CC)C(C)C)C(C)C)[C@@H](C)CC | -2% | nt | nt | 0% | nt | -1%
COc1ccc(Cn2c3nc4ccccc4nc3c3c(=O)n(Cc4ccco4)cnc32)cc1 | 28µM* | nt | nt | ? | nt | -29%
CC(=O)N1N=C(c2ccco2)CC1c1cc2cc(C)ccc2nc1Cl (stereo unspecified) | -12% | 5.6µM* | -3% | -6% | 1% | -6%
C=Cc1ccc(S(=O)(=O)O)cc1 | -17% | 1% | nt | 14µM* | nt | -4%
Cc1cc(C)c(-c2cc([C@H](C)O/N=C3/[C@H]4OC4[C@@H](O)[C@H]4[C@H]3CCn3c(=O)n(-c5ccccc5)c(=O)n34)on2)c(C)c1 (stereo partly specified) | -3%[11.5 µM] | nt | nt | 24%[12.4 µM] | nt | 2%[12.4 µM]
COc1cc2sc3cc(NCc4ccc(C)o4)ccc3c(=O)c2cc1OC | nt | -6% | 32µM* | -15% | -5% | nt
O=[N+]([O-])c1c(NCCCO)cc(Sc2nc3ccccc3s2)c2nonc12 | -4% | ? | 40µM* | -7% | -4% | 4%
CO[C@H](C(=O)[C@@H](O)[C@@H](C)O)C1Cc2cc3cc(O[C@H]4C[C@@H](O[C@H]5C[C@@H](O)[C@H](O)[C@@H](C)O5)[C@@H](O)[C@@H](C)O4)c(C)c(O)c3c(O)c2C(=O)[C@H]1O[C@H]1C[C@@H](O[C@H]2C[C@@H](O[C@H]3C[C@](C)(O)[C@H](O)[C@@H](C)O3)[C@H](O)[C@@H](C)O2)[C@H](O)[C@@H](C)O1 (stereo partly specified) | nt | -27% | nt | nt | nt | -6%
CSc1ccc(/C=N/NC(=O)c2ccc(C)c(C)c2)cc1 | 1% | 6% | -16% | 6% | 3% | 28µM*
O=[N+]([O-])c1ccccc1OCCOc1ccccc1[N+](=O)[O-] | 40µM* | 5% | -9% | 3% | -7% | 0%
Cn1c(=O)c(C(=O)COC(=O)c2cc(-c3ccco3)nc3ccccc23)c(N)n(CC2CC2)c1=O | 32µM* | nt | nt | ? | nt | ?
SMILES | RECQ1 inh | GLS inh | FEN1 inh | APEX1 inh | Tb PGK inh | BLM inh
C=CCC(C)(O)c1ccc(OC)cc1 (stereo unspecified) | -2% | nt | nt | 0% | nt | 3%
C=CCOc1ccc(CNc2ccc3[nH]c(=O)[nH]c3c2)cc1 | -11% | 11µM* | -6% | 11% | -7% | -11%
C/C(=N\NC(=O)c1cc(O)cc(O)c1)c1ccc(NC(=O)Cc2ccccc2)cc1 | nt | 34% | 50µM* | 1.3µM* | 7.9µM* | -26%
Cc1c(/C=N\NC(=O)C2COc3ccc(C(C)(C)C)cc3O2)c2ccccc2n1C (stereo unspecified) | 28µM* | 10% | -22% | -1% | 5% | -12%
COc1ccc(-c2nc3c(C#N)c[nH]n3c2NC2CCCC2)cc1 | nt | 13µM* | 16% | nt | 14% | -2%
Cc1ccccc1NS(=O)(=O)c1cccc(-c2nnc(-c3ccccc3)o2)c1 | i | nt | -2% | -12% | -3% | -9%
CCC(=O)Nc1sccc1C(=O)OC | 0% | -1% | -9% | -3% | i | 0%
CC1=CC(C)(C)N2C(=O)C(=Nc3ccc(O)cc3)c3cccc1c32 | -29% | ? | ? | ? | -1% | 32µM*
CC(=O)Nc1ccc(/C=C/c2ccncc2)cc1 | nt | nt | 10% | nt | nt | nt
COc1ccc(C(=O)c2cn(Cc3ccc(F)cc3)c3c(F)cc(F)cc3c2=O)cc1 | nt | -1% | 89µM* | nt | i | -3%
C(=Nc1ccc(/C=C/c2ccnc3ccccc23)cc1)c1ccco1 | nt | nt | 0% | nt | nt | nt
Cc1cc(C)c(Cn2c3ccccc3c3cnn(CC(=O)N4CCCCCC4)c(=O)c32)c(C)c1 | nt | -9% | 0% | nt | -1% | -15%
O=C(N/N=C/c1ccc(O)c(O)c1)N/N=C/c1ccc(O)c(O)c1 | nt | -10% | 2.5µM* | -95% | ? | 7.9µM*
O=C1C(O)=C(O)C(=O)C(O)=C1O | -17% | 20µM* | nt | 10µM* | nt | ?
COc1ccccc1/C=C1\C=Cc2ccccc21 | nt | nt | -20% | nt | nt | nt
Cc1nc(NC(=O)c2ccccc2)sc1-c1csc(Nc2ccc(C(=O)O)cc2)n1 | -11% | -1% | 35µM* | 15% | ? | -21%
NC(N)=NN=C(/C=C/c1ccc([N+](=O)[O-])o1)/C=C/c1ccc([N+](=O)[O-])o1 | nt | -4% | nt | nt | nt | -4%
CC(C)(C)NC(=S)N1CCC2CC1c1cc(-c3ccc4c(c3)OCO4)ccc12 (stereo unspecified) | nt | 16µM* | nt | nt | nt | nt
O=C(O)CC1(c2ccccc2)C(=O)c2ccccc2C1=O | -4% | 7% | 0% | -3% | -1% | 3%
COc1cc(/C=N/Nc2cc(C)nc(N)n2)ccc1O | nt | 10µM* | -13% | -10% | 0% | -8%
CN1CCN(CCCNC(=O)c2cc3c(-c4ccc(Cl)cc4)nn(C)c3s2)CC1 | 44% | 0% | ? | ? | 10% | 169%
CC(=O)OCCCNc1cc(SCc2ccco2)c2nonc2c1[N+](=O)[O-] | ? | 6% | 56µM* | ? | -8% | -17%
NNc1ccccc1C(F)(F)F | -14% | 22% | -9% | 35µM* | -24% | -5%
O=c1c(O)c(-c2ccccc2O)oc2cc(O)cc(O)c12 | -4% | nt | nt | -5% | nt | -3%
CNc1cc(OC)c(C(=O)N[C@H]2CCN(Cc3ccccc3)[C@H]2C)cc1Cl | nt | nt | nt | -5% | nt | nt
C=CC(=O)Nc1cccc(Nc2nc(N[C@H]3CC[C@H](N(C)C)CC3)nc3c2ncn3C(C)C)c1 | nt | -10% | 50µM* | nt | 7% | nt

From PubChem
